Each structure is given as a SMILES string. About 83,000 compounds went through this panel and 20% of them were active in at least one assay; those are over-represented in the sample as a whole.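 How to read the values: 0–100, growth inhibition (40 = 60% inhibited); 0, no net growth; -100 to 0, cell death (-40 = 40% of starting cells died; -100 = all dead).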 Values without a mark were called inactive. The source made the active and inactive calls.

The subject of the assay is OVCAR-3 ovarian. In words: NCI-60 one-dose screen, 48 h (100 = growth as untreated, 0 = no growth, -100 = all killed). The note with it: 10 µM unless noted. Here is the method:
Growth inhibition of the OVCAR-3 human tumor cell line is measured as a screen for anti-cancer activity. Cells are grown in 96 well plates and exposed to the test compound for 48 hours. Compounds are tested at a single concentration, which is 10^-5 M for most compounds. The reported endpoint is percent growth (GI% or GIPRCNT), where numbers from 0 - 100% represent growth inhibition, and numbers from -100% - 0 represent cell death. For example, a value of 40 represents 60% growth inhibition. A value of 0 means no net growth occurred over the course of the experiment. A value of -40 indicates 40% of cells at the beginning of the experiment died by the end of the experiment. A value of -100 means all cells are dead at the end of the experiment.
NCI-60 Human Tumor Cell Lines Screen was performed using the standard one-dose NCI protocol, which is described in more detail at https://dtp.cancer.gov/discovery_development/nci-60/default.htm.
Compounds with GIPRCNT values below 10 were considered active. Activity score was based on GIPRCNT using the following formula: […]
Score is 0 for GIPRCNT values of 100 or above, 50 for GIPRCNT values of 0, and 100 for GIPRCNT values of -100.
Take `CCCCCCNC(=O)Oc1ccc(/C(=C(\C)c2ccccc2)c2ccc(OCCCN(C)C)cc2)cc1`: the growth is 89.7%.

Take `C=C1C(=O)O[C@H]2[C@H]1CC/C(CNC(=O)c1cccc3ccccc13)=C\CC[C@@]1(C)O[C@@H]21`: the growth is 24.8%.

As to `C=CC(=O)N[C@@H](/C=C/C(=O)OCC)Cc1ccc(-c2cc(Cl)cc(Cl)c2)cc1`, the growth is 13.5%.

Turning to `c1ccc(Cn2cnc3ccc(-c4nc(-c5ccc6c(c5)ncn6C5CCCCC5)cn5ccnc45)cc32)cc1`, the growth is -35.7% (active).

`CCCCN1C=CCN(CCCC)C1`: the growth was 13.1%.

As to `COc1ccc(C(=O)Nc2cccc(C3CCc4c(cc(OC)c(OC)c4OC)O3)c2)cc1` (stereo not given), the growth is 35.3%.

For `COc1ccccc1/C(C)=N/NC(=O)CSc1nc2ccccc2c(=O)n1Cc1ccc(S(N)(=O)=O)cc1`, the growth is 108%.

As for `CCN1Cc2nc3sc(C)c(C)c3c(=O)n2C=C1C`, the growth is 46%.

`NS(=O)(=O)c1ccc(Cn2c(SCC(=O)N/N=C/c3ccccc3O)nc3ccccc3c2=O)cc1`: the growth is 13.4%.

`CC(=O)N1c2ccccc2NC2=C(C(=O)NC2(C)C)C1c1ccco1` (stereo not given): the growth was 97.1%.

With `CCCCOc1ccc(/C(C)=N/Nc2cc(C)nc3ccc(Br)cc23)cc1`, the growth is 101%.

With `COC1=CC(=O)c2ccccc2C1=O`, the growth was 24.5%.

Consider `O=C(Nc1ccc(NC(=O)c2cc(=O)[nH]c3ccccc23)cc1)Nc1cccc(Cl)c1`, for which the growth was 89.2%.

`Nc1n[nH]c2cccc(C#Cc3cccc(C(=O)Nc4cccc(C(F)(F)F)c4)c3)c12`: the growth is 73.8%.

Turning to `O=C(N/N=C/c1cc2ccccc2n2nnnc12)Nc1ccccc1`, the growth was 111%.

Take `O=C1c2cccc3c(-c4ccc5c(c4)ncn5C4CCCCC4)ccc(c23)C(=O)N1CCO`: the growth is 88.9%.

On to `O=C(Cn1c[n+](CC(=O)c2ccc(-c3ccccc3)cc2)c2ccccc21)Nc1cccc2cccnc12`, for which the growth is -1.51% (active).

`O=C(Nc1ccc(Cl)cc1)c1cc(NCc2cc(O)ccc2O)ccc1O`: the growth is 48.8%.

With `CCNc1nc2cc(Nc3ccnc4cc(Cl)ccc34)ccc2o1`, the growth was 80.9%.

For `CCN(Cc1ccccc1)c1ccc(C=O)cc1`, the growth was 97.9%.

`C#CCNC(=O)[C@H](Cc1ccccc1)NC(=O)[C@]12CC[C@@H](C(=C)C)[C@@H]1[C@H]1CC[C@@H]3[C@@]4(C)CCC(=O)C(C)(C)[C@@H]4CC[C@@]3(C)[C@]1(C)CC2`: the growth was 62.9%.

`COC(=O)CNC(=O)[C@]12CCC(C)(C)C[C@H]1C1=CC[C@@H]3[C@@]4(C)Cc5c([nH]c6ccccc56)C(C)(C)[C@@H]4CC[C@@]3(C)[C@]1(C)CC2`: the growth is 93%.

In the case of `O=C(CCN1CCCC1)Nc1ccc2c(Nc3ccc(Br)cc3)c3ccccc3nc2c1`, the growth is -65.1% (active).

With `COc1ccc(C(=O)C2C(C#N)C(C#N)C3c4ccccc4C=CN23)cc1` (stereo not given), the growth is 92.2%.

In the case of `COc1cc2c(c(O)c1Cl)C(=O)c1c(O)cc(C[C@H](C)O)cc1[C@H]2[C@H]1c2cc(C[C@H](C)O)cc(O)c2C(=O)c2c1cc(OC)c(Cl)c2O`, the growth is -20.4% (active).

As for `COc1ccc(C(=O)c2cc(C)c(OC)c(C)c2)c(OC)c1N(C(=O)CCl)C(=O)CCl`, the growth is -6.63% (active).

Consider `CC(=O)O[C@H]1Cc2c([nH]c3ccccc23)[C@@H](c2ccc(Cl)cc2)N1C(=O)CCNC(C)(C)C`, for which the growth was 70.8%.

For the molecule `CCOC(=O)c1cc(C#N)n2ccc3ccccc3c12`, the growth was 102%.

As to `Cn1ccnc1C(=O)/C=C/c1ccc(CC(=O)NC2CCCCC2)cc1`, the growth is 27.6%.

On to `O=Cc1cc2ccccc2nc1Oc1ccc(C(F)(F)F)cc1`, for which the growth was 96.7%.

For the molecule `O=C(C[n+]1cccc2ccccc21)c1ccc(O)c(O)c1`, the growth is 35.7%.

Take `C=CCN1C(=O)/C(=C/C(=O)OC)S/C1=N\NC(=O)c1cc2ccc1/C=C\c1ccc(cc1)/C=C\2`: the growth is 86.4%.

In the case of `O=S(=O)(NCCCNc1nccc(-c2c(-c3cccc(F)c3)nc3sccn23)n1)c1cccc(F)c1`, the growth is 50.7%.

For `C=C(C)[C@@H]1CC[C@]2(C(=O)N3CCN(C)CC3)CC[C@]3(C)[C@H](CC[C@@H]4[C@@]5(C)C/C(=C/c6ccncc6)C(=O)C(C)(C)[C@@H]5CC[C@]43C)[C@@H]12`, the growth is 53.3%.

For the molecule `O=C1c2cccc3c(-c4ccc5c(c4)ncn5C4CCCCC4)ccc(c23)C(=O)N1c1nc2ccccc2s1`, the growth was 89.8%.

Take `O=C(CCN1CCCC1)Nc1ccc2c(NCc3ccccc3)c3ccccc3nc2c1`: the growth is -33.4% (active).

Regarding `Cc1c(C(=O)NCCC(=O)NO)sc2ncnc(Nc3ccc(NC(=O)Nc4cccc(C(F)(F)F)c4)cc3)c12`, the growth is 112%.

As for `COc1ccc(C(=O)c2cc(C)c(OC)c(C)c2)c(OC)c1NC(C)=O`, the growth was 5.93% (active).

Turning to `c1ccc2c(-c3c[nH]c4ccccc34)c3c(cc2c1)[nH]c1ccccc13`, the growth is 59.3%.

On to `CCCOC(=O)N[C@H]1CCc2c(Cl)c(OC)c(OC)c(OC)c2-c2ccc(SC)c(=O)cc21`, for which the growth is -24.7% (active).

The values above are taken from PubChem BioAssay (NCI).
